Laboratory results as given in ChEMBL document CHEMBL1157539, “Thousands of chemical starting points for antimalarial lead identification” (Nature, 2010).

These molecules were tested on Plasmodium falciparum (assay: GSK_TCMDC: Inhibition of Plasmodium falciparum Dd2 in whole red blood cells, using parasite LDH activity as an index of growth. Test compounds present at 2uM).
Assay type: functional

Q: For `COc1cc(NC(=O)Nc2ccc([N+](=O)[O-])cc2OC)c(OC)cc1Cl`, which Inhibition is on record?
A: Its Inhibition is 6%.

Q: How did the Inhibition turn out when `CC(c1cccc(S(=O)(=O)NCc2ccc(Cl)cc2Cl)c1)N1CCC(N2CCCCC2)CC1` (centres undefined) was run?
A: Its Inhibition is 40%.

Q: How did the Inhibition turn out when `CCCCCC(C)C(C)c1cc(O)c2c(c1)OC(C)(C)CC2(O)c1ccnn1C` (centres undefined) was run?
A: Its Inhibition is 95%.

Q: Which Inhibition does the source give for `CCn1c(-c2nonc2N)nc2c(-c3cccc(NC(=O)Nc4cccc(C#N)c4)c3)ncc(OCCCN)c21.O=C(O)C(F)(F)F` here?
A: Its Inhibition is 80%.

Q: How did the Inhibition turn out when `CN1CCC(NCc2ccc(-c3ccc(S(=O)(=O)NCc4ccccc4)cc3)cc2)CC1.O=C(O)C(F)(F)F` was run?
A: The Inhibition was 51%.

Q: With `Cc1c(Cc2ccccc2)c(=O)oc2c(C)c3c(cc12)CN(CC(C)c1ccccc1)CO3` (centres undefined) as the molecule, how does the Inhibition read?
A: Its Inhibition is 98%.

Q: For `CCNc1cc(C(=O)N[C@@H](Cc2ccccc2)[C@H](O)CNC2C3CC4CC(C3)CC2C4)cc(N2CCCCS2(=O)=O)c1.Cl` (some centres undefined), which Inhibition is on record?
A: Its Inhibition is 96%.

Q: With `CN1CCC(C(=O)Nc2cccc(-c3ccc(-c4nc5cc(C(F)(F)F)ccc5[nH]4)cc3)c2)CC1` as the molecule, how does the Inhibition read?
A: The Inhibition was 99%.

Q: Which Inhibition does the source give for `COc1ccc(NC(=O)CSc2nc(-c3ccccc3Cl)ns2)cc1` here?
A: The Inhibition was 75%.

Q: Which Inhibition does the source give for `CS(=O)(=O)c1ccc(CNCc2cccc(-c3cccc(-c4nc5ccccc5[nH]4)c3)c2)cc1.O=C(O)C(F)(F)F` here?
A: The Inhibition was 47%.

Q: How did the Inhibition turn out when `COc1cc(Cc2cnc(N)nc2N)cc(OC)c1OCCCCC(=O)O.Cl` was run?
A: The Inhibition was 0%.

Q: For `CC1Cc2ccccc2N1CC(=O)Nc1cc(C(F)(F)F)ccc1-n1cncn1` (centres undefined), which Inhibition is on record?
A: The Inhibition was 97%.

Q: Which Inhibition does the source give for `COc1cccc2c(C)cc(NCc3ccc(Cl)cc3)nc12` here?
A: Its Inhibition is 5%.

Q: With `O=S(=O)(c1cccc(Br)c1)N1CCCCC(c2ccc(C(F)(F)F)cc2)=N1` as the molecule, how does the Inhibition read?
A: The Inhibition was 92%.
